Source: PubChem BioAssay
GLS inh: glutaminase GLS (human) inhibition | hit rate 0.21% among 410,000 | AID 624170 | O94925 | Potency, µM (doses to about 45.5 µM), hits mostly inhibitors | GLS enzymatic activity, qHTS titration
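hKGA in 45 mM KH2PO4 pH 8.2, 0.02% Tween-20 with pin-transferred compounds; 1 mM L-glutamine (stock) plus glutamate oxidase/HRP/Amplex Red coupling added. Fluorescence read initially and after 30 min at RT.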
Pol kappa inh-1: DNA polymerase kappa (human) inhibition. Q9UBT6. purified Pol kappa, fluorescent DNA synthesis assay, 10 min. Potency, µM (top dose mostly 107 µM), hits mostly inhibitors. hit rate 0.53% among 400,000
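Readout: fluorescence, taken kinetically at 0 and 10 min. Conditions: 10 nM Pol kappa, 15 min RT compound preincubation, 50 nM substrate final. Controls: enzyme-free buffer wells.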
POLI inh: DNA polymerase iota (human) inhibition. Q9UNA4. Pol iota fluorescent replication assay, 10 min. Potency, µM (titrated, usually from 115 µM), actives largely listed as inhibitors. hit rate 1% among 390,000. AID 588590
Target sequence (Q9UNA4 whole entry, looked up): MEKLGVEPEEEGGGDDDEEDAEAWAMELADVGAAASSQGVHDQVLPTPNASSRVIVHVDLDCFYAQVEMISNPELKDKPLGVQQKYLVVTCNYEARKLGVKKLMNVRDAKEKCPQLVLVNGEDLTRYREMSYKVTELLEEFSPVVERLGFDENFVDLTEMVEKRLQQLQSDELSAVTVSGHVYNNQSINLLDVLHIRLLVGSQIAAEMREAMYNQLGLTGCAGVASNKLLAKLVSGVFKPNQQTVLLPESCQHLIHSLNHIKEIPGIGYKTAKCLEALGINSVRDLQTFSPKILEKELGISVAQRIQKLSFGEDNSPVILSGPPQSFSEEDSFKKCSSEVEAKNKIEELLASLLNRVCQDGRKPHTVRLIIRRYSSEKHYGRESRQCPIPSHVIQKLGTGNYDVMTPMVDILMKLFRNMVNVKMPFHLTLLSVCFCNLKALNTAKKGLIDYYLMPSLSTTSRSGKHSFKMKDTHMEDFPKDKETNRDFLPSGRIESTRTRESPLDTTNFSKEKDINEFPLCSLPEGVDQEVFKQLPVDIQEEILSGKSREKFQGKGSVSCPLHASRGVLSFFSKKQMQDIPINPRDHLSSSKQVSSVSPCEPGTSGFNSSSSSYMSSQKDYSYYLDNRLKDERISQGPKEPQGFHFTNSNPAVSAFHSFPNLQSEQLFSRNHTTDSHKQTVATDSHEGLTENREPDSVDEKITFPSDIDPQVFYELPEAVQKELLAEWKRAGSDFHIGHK
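Fluorescent replication assay read twice, at 0 min and 10 min after adding 50 nM (final) substrate. Enzyme (10 nM) and compounds were first incubated 15 min at room temperature; enzyme-free buffer wells were negative controls.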
Pol beta inh: inhibitors of human DNA polymerase beta. P06746. Pol beta primer extension/strand displacement, fluorescence kinetic. Potency, µM (top dose mostly 114 µM), actives largely listed as inhibitors. hit rate 1.3% among 340,000
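Reaction started by 50 nM substrate onto compound-treated Pol beta (10 nM, 15 min preincubation, room temperature); plates read at 0 min and 10 min. Normalized concentration-effect data fitted by four-parameter Hill equation.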
APE1 inh: inhibitors of human APE1 endonuclease. P27695. recombinant APE1, TAMRA/BHQ-2 abasic DNA cleavage fluorescence. Potency, µM (series often up to 65.8 µM), hits mostly inhibitors. hit rate 0.35% among 350,000. AID 2517; further: nearly all actives have a fitted effect of over 55% in size
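Compound pre-exposure to 0.75 nM APE1, 15 min at ambient temperature. Reaction initiated with 50 nM TAMRA/BHQ-2 THF substrate, read immediately in kinetic mode, 525 nm excitation, 598 nm emission.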
Pol eta inh-1: blocks human DNA polymerase eta activity; Q9Y253; recombinant Pol eta, fluorescent DNA replication assay; Potency, µM (highest dose often 114 µM), most hits filed as inhibitors; hit rate 1.2% among 390,000; AID 588591
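Pol eta at 10 nM preincubated with compounds 15 min at room temperature; reaction started with fluorescent substrate (50 nM final) and read kinetically at 0 and 10 min.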
TbPGK inh: TbPGK inhibition, hit validation. shares compounds with Pol kappa inh-1. TbPGK coupled GAPDH assay, Kinase-Glo luminescence. Potency, µM (titrated, usually from 57.5 µM), usual class: inhibitors. hit rate 79% among 500; further: nearly all actives have a fitted effect of over 65% in size
Pol iota confirm: Human Pol iota inhibitor confirmatory assay; hit rate 77% among 1,500; shares compounds with Pol kappa inh-1; Potency, µM, hits mostly inhibitors; AID 720496; Pol iota primer extension, TAMRA/BHQ fluorescence
Pol kappa inh-2: Pol kappa (human) inhibition, cherry-pick confirmation; purified Pol-kappa, fluorescent strand-displacement substrate; shares compounds with Pol eta inh-1; hit rate 76% among 920; Potency, µM, usual class: inhibitors
Pol eta inh-2: Pol eta (human) inhibition, cherry-pick confirmation | Pol eta primer extension, TAMRA/BHQ fluorescence, 10 min | shares compounds with Pol eta inh-1 | hit rate 64% among 2,600 | Potency, µM, hits mostly inhibitors
Each line names hits and unclear results; the compound was inactive in the other large screens (follow-up assays come after a bar, where shown). Compounds with a hit are over-represented: about 2.4% of the library has one in this group of screens. The call rests on the fitted dose curve; in most records, active means well fitted curve in the direction sought with a large enough effect; inconclusive means small, poorly fitted or top-dose-only effect, or another doubt; inactive means no such curve, though single readings can be large; an effect the other way counts as inactive or inconclusive.

O=C(CN1C(=O)c2ccccc2S1(=O)=O)Nc1ncc(Cl)cc1Cl	Pol kappa inh-1 inconclusive, POLI inh inconclusive, Pol eta inh-1 22.4µM (no result: Pol beta inh) | Pol eta inh-2 30.1
COc1cc(/C=N/N2C(=O)CSC2=S)cc(Br)c1O	GLS inh inconclusive, Pol kappa inh-1 40µM, POLI inh inconclusive, Pol beta inh 35µM, APE1 inh inconclusive, Pol eta inh-1 25µM | Pol iota confirm inconclusive | Pol kappa inh-2 38 | Pol eta inh-2 67
COc1cccc(NC(=O)CN(C)C(=O)c2cc(-c3ccco3)nc3ccccc23)c1	Pol kappa inh-1 inconclusive, POLI inh 35.5µM, APE1 inh 10.6µM, Pol eta inh-1 inconclusive (no result: Pol beta inh) | Pol iota confirm 37.7 | Pol eta inh-2 30.1
Cc1nnc(N2C(=O)c3oc4ccccc4c(=O)c3C2c2ccco2)s1 (stereo unspecified)	Pol kappa inh-1 inconclusive, POLI inh inconclusive, Pol beta inh 20µM, APE1 inh inconclusive, Pol eta inh-1 inconclusive | Pol iota confirm inconclusive | Pol eta inh-2 inconclusive
O=[N+]([O-])c1ccccc1NC(=S)N/N=C/c1ccc(O)c(O)c1	GLS inh inconclusive, Pol kappa inh-1 20µM, POLI inh 8.91µM, Pol beta inh 3.55µM, APE1 inh inconclusive, Pol eta inh-1 3.55µM | Pol iota confirm 47.4 | Pol eta inh-2 21.3
Nc1ccc2nc(-c3cccc(-c4nc5ccc(N)cc5[nH]4)n3)[nH]c2c1	Pol kappa inh-1 56µM, POLI inh 14µM, Pol beta inh 25µM, Pol eta inh-1 20µM | Pol iota confirm 17 | Pol kappa inh-2 27 | Pol eta inh-2 19
Cc1nc(C(F)(F)F)ccc1C(=O)Nc1ccc2ccccc2n1	none
COc1ccc(Cl)cc1NC(=O)c1cccc(-n2cnnn2)c1	none (no result: Pol beta inh)
CCCCC(=O)Nc1sc2c(c1-c1nc3ccccc3s1)CCN(C(C)C)C2	none (no result: GLS inh, Pol kappa inh-1, POLI inh, Pol beta inh, APE1 inh, Pol eta inh-1) | Pol iota confirm inconclusive | Pol kappa inh-2 10.6
CCOc1ccc(-c2nc(SCC(=O)Nc3ccc(C)c(C)c3)n3[nH]c(=O)cc3n2)cc1	GLS inh inconclusive, POLI inh inconclusive, Pol beta inh 3.2µM, Pol eta inh-1 50µM (no result: APE1 inh) | TbPGK inh 16µM | Pol iota confirm 27 | Pol eta inh-2 85
O=C(O)/C(=C/c1ccco1)NC(=O)c1ccccc1	GLS inh inconclusive, POLI inh inconclusive, Pol beta inh 40µM, APE1 inh inconclusive, Pol eta inh-1 11µM | Pol kappa inh-2 47 | Pol eta inh-2 inconclusive
CCOC(=O)C1(CCc2ccccc2)CCN(C(=O)C2CCCO2)CC1 (stereo unspecified)	none
COCCNC(=O)C1Nc2ccc(C(F)(F)F)cc2C2C=CCC12 (stereo unspecified)	POLI inh inconclusive (no result: Pol beta inh, APE1 inh)
COc1cc(/C=C2\SC(=S)NC2=O)ccc1OS(=O)(=O)c1ccccc1	Pol beta inh inconclusive (no result: GLS inh, Pol kappa inh-1, POLI inh, Pol eta inh-1)
O=C(O)/C=C/c1cn(-c2ccccc2)nc1-c1ccc(-c2ccc([N+](=O)[O-])cc2)o1	POLI inh inconclusive, Pol beta inh 28.2µM, Pol eta inh-1 31.6µM | Pol eta inh-2 84.9
COc1ccc(CC(=O)OCC(=O)NC(=O)Nc2ccccc2F)cc1	none (no result: Pol beta inh)
COC(=O)N/N=C/c1ccc(-c2ccccc2Cl)o1	none
COc1cc(/C=C2\CCc3c2nc2ccccc2c3C(=O)O)cc(OC)c1OC	GLS inh inconclusive, Pol kappa inh-1 44.7µM, POLI inh 10µM, Pol beta inh 3.16µM, APE1 inh 25.1µM, Pol eta inh-1 3.16µM | Pol iota confirm 21.2 | Pol eta inh-2 15.1
CCc1cc(=O)[nH]c(SCC(=O)Nc2cc(C)on2)n1	none (no result: Pol beta inh)
COc1ccc(C2CC(=O)Oc3cc(O)cc(O)c32)cc1 (stereo unspecified)	Pol beta inh inconclusive
CC1(C)CCC(c2ccc(Cl)cc2)=C(CN2CCN(c3ccc(C(=O)NS(=O)(=O)c4ccc(N[C@H](CCN5CCOCC5)CSc5ccccc5)c(S(=O)(=O)C(F)(F)F)c4)cc3)CC2)C1	Pol kappa inh-1 45µM, POLI inh 40µM (no result: GLS inh, Pol beta inh, APE1 inh, Pol eta inh-1) | Pol iota confirm 67 | Pol kappa inh-2 inconclusive | Pol eta inh-2 inconclusive
CC(CCN1CCN(c2ccc(F)cc2)CC1)c1ccccc1 (stereo unspecified)	none
COc1ccc(/C=C2\C(=O)NC(=S)N2C(=O)c2ccc(C)cc2)cc1	Pol kappa inh-1 inconclusive, POLI inh 18µM, Pol beta inh 20µM, Pol eta inh-1 16µM | Pol iota confirm inconclusive | Pol eta inh-2 inconclusive
Cc1ccc(N=Nc2c(N)nn3c(N)c(C#N)c(C)nc23)cc1	Pol kappa inh-1 79µM, POLI inh inconclusive, Pol beta inh 22µM, Pol eta inh-1 inconclusive | Pol iota confirm 42 | Pol eta inh-2 inconclusive
CC(C)C(NC(=O)/C(=C\c1ccco1)NC(=O)c1ccco1)C(=O)O (stereo unspecified)	GLS inh inconclusive, Pol kappa inh-1 inconclusive, Pol beta inh 22µM, Pol eta inh-1 20µM | Pol kappa inh-2 inconclusive
Cc1nc2ccn(Cc3ccco3)c(=O)c2cc1C(=O)N1CCN(c2ccc(F)cc2)CC1	none (no result: APE1 inh)
O=C1CC(c2ccco2)CC(O)=C1C=Nc1cc(Cl)ccc1Cl (stereo unspecified)	Pol kappa inh-1 inconclusive, POLI inh 22µM, Pol beta inh 40µM, APE1 inh inconclusive, Pol eta inh-1 inconclusive | Pol iota confirm 67 | Pol kappa inh-2 75 | Pol eta inh-2 60
Cc1ccc(NC(=O)CN(C)C(=O)c2cc(-c3ccco3)nc3ccccc23)cc1	GLS inh inconclusive, Pol kappa inh-1 50.1µM, POLI inh 17.8µM, APE1 inh 5.32µM, Pol eta inh-1 20µM (no result: Pol beta inh) | Pol iota confirm 42.3 | Pol eta inh-2 60.1
